Experimental findings from PubChem BioAssay (Tox21) are described below.

Experiment [1] can be described thus: qHTS assay to identify small molecule HDAC inhibitors (AID 1259364).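 Also: wild-type HCT-116 cells with endogenous class I/II HDAC activity; top concentration of the series differs between compounds; nearly all actives have a fitted effect of over 45% in size.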 In outline:
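Screening used wild-type human colon HCT-116 cells incubated overnight, dosed with compounds for 2 hours, and assayed with a homogeneous luminogenic HDAC I/II reagent for 30 minutes at room temperature.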

A short description of experiment [2]: qHTS assay to identify small molecule HDAC inhibitors - cell viability counter screen (AID 1259365). Also: series mostly up to about 92 µM; nearly all actives have a fitted effect of over 50% in size. In outline:
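Counter screen in wild-type HCT-116 cells: compounds dissolved in DMSO are pin-transferred onto overnight-plated cells and left 2hr at 37C. ATP-based CellTiter-Glo luminescence then measures viable cells.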

A short description of experiment [3]: qHTS assay to identify small molecule agonists of the sonic hedgehog signaling (Shh) pathway - cell viability counter screen (AID 1259366). Also: nearly all actives have a fitted effect of over 50% in size. Also: potency is read from the fitted curve at half-maximal effect. In outline: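 Cells are plated at 2,000 per well and left 4hr at 37C, 5% CO2 before compound addition. After 23hr of treatment, CellTiter-Fluor reagent is added for 1hr at 37C and fluorescence is measured.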
Experiment [4] can be described thus: qHTS assay to identify small molecule antagonists of the sonic hedgehog signaling (Shh) pathway - cell viability counter screen (AID 1259367). Also: nearly all actives have a fitted effect of over 55% in size. Also: potency is read from the fitted curve at half-maximal effect. In outline: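 Fluorescence read-out (CellTiter-Fluor, 1 hr at 37C) taken after 23 hr compound treatment of 3T3 Gli1-Luc cells stimulated with conditioned medium. Cells were seeded at 2,000 per well and pre-incubated 4 hr.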

Experiment [5] is described as follows: qHTS assay to identify small molecule agonists of the sonic hedgehog signaling (Shh) pathway (AID 1259368; calls by dose curve;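 also: NIH/3T3-derived 3T3Gli1-Luc cells carrying a stable Gli1-driven firefly luciferase reporter; series mostly up to about 92 µM; nearly all actives have a fitted effect of over 15% in size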). In outline: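 Hedgehog pathway agonism scored by increased firefly luciferase luminescence in 3T3Gli1-Luc cells treated 24 hr at 37 C; detection used a 30 min room-temperature reagent incubation.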
The nature of experiment [6]: qHTS assay to identify small molecule antagonists of the sonic hedgehog signaling (Shh) pathway (AID 1259369; calls by dose curve; also: nearly all actives have a fitted effect of over 45% in size). In outline: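 NIH/3T3 stable Gli1-Luc clone, 2,000 cells/well, 4hr settle; cpd + conditioned medium 24hr; Luc reagent 30min RT; luminescence.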
Experiment [7] deals with Estrogen receptor beta (Homo sapiens) (UniProt Q92731). Nature of the experiment: qHTS assay to identify small molecule agonists of the estrogen receptor beta (ER-beta) signaling pathway (AID 1259377; active = well fitted activation curve with a large enough effect in the signal ratio in the repeat runs, not every such curve was filed as active; the % refers to the signal ratio). In outline: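 Agonist mode cell assay in GripTite HEK293T cells expressing an ER-beta fusion that drives beta-lactamase from an Upstream Activator Sequence; 16 hr compound exposure at 37C, then 2 h LiveBLAzer B/G FRET substrate at room temperature, fluorescence read-out.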

The target is the same in experiment [8]. Nature of the experiment: qHTS assay to identify small molecule antagonists of the estrogen receptor beta (ER-beta) signaling pathway (AID 1259378; active = well fitted inhibition curve with a large enough effect in the signal ratio in the repeat runs, not every such curve was filed as active; the % refers to the signal ratio). In outline: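 ER-beta-UAS-bla HEK293T cells in 2% charcoal-stripped FBS medium treated with compound plus 1nM final 17-beta-estradiol for 16 hr at 37C. Beta-lactamase reporter read by FRET substrate fluorescence after 2 hours at room temperature.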

The nature of experiment [9]: qHTS assay to identify small molecule agonists of the androgen receptor (AR) signaling pathway in the presence of an antagonist - cell viability counter screen (AID 1259379).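 Also: MDA-kb2 human breast cancer cells carrying an MMTV luciferase reporter; series mostly up to about 92 µM; nearly all actives have a fitted effect of over 25% in size.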 In outline:
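MDA-kb2 viability measured by CellTiter-Fluor fluorescence in the same wells as the luciferase signal; nilutamide 3.0uM final; 15-point compound titration; 16 hr at 37C.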

Experiment [10] is described as follows: qHTS assay to identify small molecule agonists of the estrogen receptor beta (ER-beta) signaling pathway - cell viability counter screen (AID 1259380). Also: nearly all actives have a fitted effect of over 30% in size. Also: potency is read from the fitted curve at half-maximal effect. In outline:
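Measured: luminescence from CellTiter-Glo after 30 min at room temperature, added to wells already read for the LiveBLAzer FRET reporter (2 hr substrate); ER-beta-UAS-bla HEK293T cells had 16 hr compound treatment at 37C, 5% CO2.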

Values without a mark were called inactive. Records with an inconclusive call do not appear. Where a structure was tested more than once in an assay, its records may differ in their call. Activity calls are given as the source filed them. Unless noted, calls follow the shape of the dose curve; as a rule, active = well fitted curve in the direction sought with a large enough effect in the repeat runs; inconclusive = weak or mixed curves; inactive = no such curve, though single readings can be large; an effect the other way counts as inactive or inconclusive.
% is scaled to controls: 0 for no effect and ±100 for the full control effect.

Chain of Estrogen receptor beta (Homo sapiens) (Q92731 whole entry, looked up, the tested form may be a part): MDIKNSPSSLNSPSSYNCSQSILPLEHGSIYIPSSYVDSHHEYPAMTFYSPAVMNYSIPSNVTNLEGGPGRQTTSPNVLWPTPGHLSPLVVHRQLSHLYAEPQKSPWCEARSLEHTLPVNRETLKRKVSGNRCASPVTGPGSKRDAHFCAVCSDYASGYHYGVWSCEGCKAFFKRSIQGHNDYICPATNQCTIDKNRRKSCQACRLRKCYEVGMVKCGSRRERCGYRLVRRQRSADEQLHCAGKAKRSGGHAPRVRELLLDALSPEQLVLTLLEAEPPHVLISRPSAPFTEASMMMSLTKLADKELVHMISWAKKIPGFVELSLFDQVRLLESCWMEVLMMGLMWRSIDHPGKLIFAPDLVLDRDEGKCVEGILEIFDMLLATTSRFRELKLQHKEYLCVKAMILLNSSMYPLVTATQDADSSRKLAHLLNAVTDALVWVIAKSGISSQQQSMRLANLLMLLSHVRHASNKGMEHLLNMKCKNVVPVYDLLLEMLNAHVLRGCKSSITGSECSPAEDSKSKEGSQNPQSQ

`CC1CCC2CC1C2(C)C` (stereo not given): the Potency result in [1], in [3], in experiment [4], in experiment [6], in experiment [7] and in experiment [8] was “inactive” in each case. The Potency entry in experiment [9] and in [10] was “inactive” each time. Besides, the compound was classed as inactive in experiment [2] and in [5].

Consider `c1c[nH]cn1`, for which the Potency entry in experiment [1], in experiment [3], in [4], in [6], in experiment [7] and in experiment [8] was “inactive” each time. Moreover, the Potency entry in experiment [9] and in experiment [10] was “inactive” each time. Further, the call in experiment [2] and in experiment [5] was inactive.

Consider `CCCCC(CC)COC(=O)CCCCC(=O)OCC(CC)CCCC` (stereo not given), for which the Potency entry in experiment [1], in [3], in experiment [4], in experiment [6], in experiment [7] and in experiment [8] was “inactive” throughout. For the same compound, the Potency entry in experiment [9] and in [10] was “inactive” each time. The result in experiment [2] and in experiment [5] was inactive.

For `CCCCCCCCCCCCCCO`, the Potency entry in [1], in [3], in experiment [4], in [6], in experiment [8] and in experiment [9] was “inactive” each time. Moreover, in [10], the Potency result is “inactive”. Further, the result in [2] and in experiment [5] was inactive.

As for `CC(C)(N)CO`, the Potency result in experiment [1], in experiment [3], in experiment [4], in [6], in experiment [7] and in [8] was “inactive” each time. For the same compound, the Potency entry in [9] and in [10] was “inactive” in each case. The compound was called inactive in [2] and in [5].

In the case of `O=C(O)CCCC[C@@H]1SC[C@@H]2NC(=O)N[C@@H]21`, the Potency result in experiment [1], in experiment [3], in experiment [4], in experiment [6], in experiment [7] and in experiment [8] was “inactive” throughout. In addition, the Potency entry in experiment [9] and in [10] was “inactive” throughout. The compound was called inactive in experiment [2] and in experiment [5].

As to `CC1CCC(C(C)C)C(O)C1` (stereo not given), the Potency result in [1], in experiment [3], in [4], in experiment [6], in [7] and in [8] was “inactive” each time. Also, the Potency result in experiment [9] and in experiment [10] was “inactive” each time. In addition, the call in experiment [2] and in experiment [5] was inactive.

Regarding `CN(C)CCC(c1ccccc1)c1ccccn1` (stereo not given), the Potency result in experiment [1], in [3], in experiment [4], in [6], in [8] and in [9] was “inactive” in each case. For the same compound, the Potency entry in experiment [10] is “inactive”. Also, the compound was classed as inactive in experiment [2] and in [5].

For `C=CCNC(N)=S`, the Potency entry in experiment [1], in experiment [3], in experiment [4], in [6], in [7] and in [8] was “inactive” each time. Moreover, the Potency entry in experiment [9] and in experiment [10] was “inactive” each time. The compound was called inactive in experiment [2] and in experiment [5].

Take `COc1cc(Cc2cnc(N)nc2N)cc(OC)c1OC`: the Potency entry in experiment [1], in experiment [3], in experiment [4], in experiment [6], in [7] and in experiment [8] was “inactive” in each case. The Potency result in [9] and in experiment [10] was “inactive” each time. Also, the call in experiment [2] and in experiment [5] was inactive.

Regarding `NNc1nncc2ccccc12`, in experiment [1], the activity change, negative = inhibition was -29.1% [at 19 µM]. The outcome in [2] and in experiment [5] was inactive. Moreover, the Potency in experiment [3] was 48.6 µM (active); in [4] it was 61.1 µM (active); in [10], 21.7 µM (active). Moreover, the viability change, negative = cytotoxic is -0.875% [at 19 µM] in experiment [3] and 1.95% [at 19 µM] in experiment [4]. For the same compound, the Potency result in [6] and in [9] was “inactive” in each case. Moreover, the activity change, negative = cytotoxicity in experiment [10] is -0.605% [at 19 µM].

For the compound `C[Si](O[Si](C)(C)C)O[Si](C)(C)C`, the Potency entry in experiment [1], in [3], in [4], in [6], in experiment [7] and in experiment [8] was “inactive” throughout. Also, the Potency entry in experiment [9] and in experiment [10] was “inactive” throughout. Besides, the compound was classed as inactive in experiment [2] and in experiment [5].

Take `CC(C)c1ccc(S(=O)(=O)O)cc1`: the Potency entry in [1], in experiment [3], in [4], in [6], in experiment [7] and in experiment [8] was “inactive” throughout. Moreover, the Potency entry in [9] and in experiment [10] was “inactive” throughout. Moreover, the result in experiment [2] and in experiment [5] was inactive.

Consider `CCN(CC)c1ccc(C(=O)c2ccccc2C(=O)O)c(O)c1`, for which the Potency result in [1], in experiment [3], in [4], in experiment [6], in experiment [8] and in experiment [9] was “inactive” each time. Besides, the outcome in experiment [2] and in experiment [5] was inactive.

In the case of `CCCCCCCCCCCCS`, the Potency result in [1], in experiment [3], in experiment [4], in experiment [6], in [8] and in [9] was “inactive” each time. The Potency result in experiment [10] is “inactive”. In addition, the compound was classed as inactive in experiment [2] and in [5].

For `C#CCN(C)Cc1ccccc1`, the Potency result in [1], in experiment [3], in [4], in experiment [6], in experiment [7] and in [8] was “inactive” in each case. The Potency entry in experiment [9] and in [10] was “inactive” each time. The compound was classed as inactive in [2] and in experiment [5].

On to `O=c1[nH]c(=O)n([C@H]2CCCO2)cc1F`, for which the Potency result in experiment [1], in experiment [3], in [4], in experiment [6], in experiment [8] and in [9] was “inactive” throughout. Also, the Potency result in [10] was “inactive”. In addition, the result in experiment [2] and in experiment [5] was inactive.
